AF4-AF9 inh – inhibitors of human MLL-AF4/AF9 interaction; 350,000 tested, 0.47% active; inhibition, % at 10 µM; AlphaScreen, biotin-AF4 peptide binding to FLAG-AF9; P42568;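 active means every replicate reaching a set inhibition limit, whatever the replicate mean, cut at about 25% in these data; inconclusive means mean inhibition reaches that limit but some replicates miss it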;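 further: 0% = plate neutral control median and 100% = total signal loss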
Target sequence (P42568 whole entry, looked up): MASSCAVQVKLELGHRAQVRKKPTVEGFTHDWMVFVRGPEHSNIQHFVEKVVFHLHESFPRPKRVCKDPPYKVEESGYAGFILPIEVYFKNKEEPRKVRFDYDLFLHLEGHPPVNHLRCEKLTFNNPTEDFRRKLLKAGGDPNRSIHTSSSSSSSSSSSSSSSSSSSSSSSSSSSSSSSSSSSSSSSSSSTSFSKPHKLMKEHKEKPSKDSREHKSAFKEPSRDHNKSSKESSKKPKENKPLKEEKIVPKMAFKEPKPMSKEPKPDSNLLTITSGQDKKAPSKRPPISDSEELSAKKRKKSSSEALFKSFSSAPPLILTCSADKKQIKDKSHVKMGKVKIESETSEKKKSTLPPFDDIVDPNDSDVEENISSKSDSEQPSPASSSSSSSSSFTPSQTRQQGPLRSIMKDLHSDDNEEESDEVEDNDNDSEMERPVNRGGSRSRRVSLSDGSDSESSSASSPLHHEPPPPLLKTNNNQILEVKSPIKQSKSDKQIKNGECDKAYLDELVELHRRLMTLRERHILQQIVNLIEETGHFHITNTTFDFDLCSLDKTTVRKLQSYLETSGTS
Casp6 inh – blocks human caspase-6 cleavage activity; purified caspase-6, Z-VEID-R110 cleavage fluorescence; inhibition, % at 12.5 µM; 350,000 tested, 0.53% active;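 active means mean inhibition across replicates at least about 35%, with every replicate also reaching that limit, limit read from the data; inconclusive means only one of the two criteria met; inactive means neither criterion met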;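 further: 0% = median of neutral control wells and 100% = no fluorescence left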
miR122 inh – miR-122 inhibition in Huh7 cells; 340,000 tested, 0.3% active; Huh7 miR-122 Renilla luciferase sensor, 48 h; neutral wells = 0, positive control = 100; AID 602342; activation (reporter increase), % at 12.5 µM;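 active means mean replicate activation score at least 90 and every replicate individually at or above 90; inconclusive means only one of the two criteria met; inactive means neither criterion met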;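 further: higher luciferase means less miR-122 activity so hits act as miR-122 inhibitors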
NSD2 inh – blocks human histone methyltransferase NSD2; inhibition, % at 12.5 µM; 310,000 tested, 0.54% active; NSD2 peptide methylation, AlphaScreen, 120 min; O96028; AID 743445; in the data active means inhibition above about 50%
RAD52 anneal inh – blocks human RAD52 DNA annealing. P43351. recombinant RAD52 DNA annealing, FRET fluorescence. inhibition, % at 18.7 µM. 360,000 tested, 0.46% active. AID 651710;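 active means every replicate showing at least 50% inhibition; inconclusive means mean inhibition at least 50% but not in every replicate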
DNA binder FP – binds DNA, flagging false RAD52 inhibitor hits; 1,000 tested, 8% active; AC50, µM; shares compounds with RAD52 anneal inh; Salmon sperm DNA/acridine orange FP displacement, DNA binding; AID 652128;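 active means fitted half-maximal concentration for signal loss at or below twice the highest dose tested, in every separate run, actives reach about 64 µM in these data; inconclusive means runs disagree, or flat partial signal loss, or poor fit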
* = called active by the depositor; i = inactive; ? = inconclusive; nt = no result given; [ ] = remark or other dose. In the library only some 1.5% were active in any assay of this set; here they are far more common.

SMILES | AF4-AF9 inh | Casp6 inh | miR122 inh | NSD2 inh | RAD52 anneal inh | DNA binder FP
COc1ccc2c3c([nH]c2c1)[C@@H](CO)N(C(=O)C1CCC1)CC31CCN(Cc2cccc(F)c2)CC1 | nt | nt | nt | nt | 2 | nt
CCCNC(=O)N1CC2(CN(Cc3ccncc3)C2)c2c(n(C)c3cc(OC)ccc23)[C@H]1CO | -3 | 1 | nt | nt | 18 | nt
Cc1cc(/C=C2\C(=N)N3N=C(c4ccco4)SC3=NC2=O)c(C)n1Cc1ccccc1 | -7 | -1 | nt | 12 | -46 | nt
COc1ccc(S(=O)(=O)Nc2ccc3c(c2)C(=O)N([C@@H](C)CO)C[C@H](C)[C@H](CN(C)C(=O)NC2CCCCC2)OCCCC[C@@H](C)O3)cc1 | -3 | 0 | 12[16.7 µM] | nt | -27 | nt
CCCNC(=O)Nc1ccc2c(c1)OC[C@@H](C)N(Cc1cccnc1)C[C@@H](C)[C@H](OC)CN(C)C2=O | 0 | nt | nt | nt | 6 | nt
COc1cccc(NC(=O)N[C@@H]2C=C[C@H](CC(=O)NCc3ccccn3)O[C@@H]2CO)c1 | 0 | 1 | nt | nt | -6 | nt
COc1ccc2sc3cccc(NCCN(C)C)c3c(=O)c2c1 | 19 | 11 | nt | 41 | 58* | 39µM*
C[C@H](CO)N1C[C@H](C)[C@@H](CN(C)C(=O)c2ccc(F)cc2)Oc2ncc(-c3ccc(F)cc3)cc2C1=O | -2 | 5 | -5[16.7 µM] | nt | 3 | nt
COc1ccc(C(=O)Nc2ccc3[nH]ccc3c2)cc1 | 3 | -1 | nt | 3 | -10 | nt
C/C=C/c1cnc2c(c1)C(=O)N([C@@H](C)CO)C[C@H](C)[C@H](CN(C)C(=O)c1ccc3c(c1)OCO3)O2 | -5 | 2 | -3[16.7 µM] | nt | 0 | nt
COCC(=O)O[C@]1(CCN(C)CCCc2nc3ccccc3[nH]2)CCc2cc(F)ccc2[C@@H]1C(C)C | 11 | 7 | -13 | nt | 54* | i
COc1cccc(C(=O)Nc2ccc(C(=O)c3ccccc3)cc2)c1 | 1 | 0 | 4 | -2 | -27 | nt
CCc1ccc(OCCNc2cc(N3CCNC(C)C3)ccc2[N+](=O)[O-])cc1 (configuration not stated) | 37* | -8 | nt | 6 | 11 | i
CCn1c(C)c(C(C)=O)c(NCc2ccccc2)nc1=S | 19 | 2 | -1 | nt | 68* | i
Cc1cccc(-c2ccc3[nH]c4c(c3c2)CCN2C[C@H]3[C@H](C)ON(C)[C@H]3C[C@@H]42)c1 | 39* | -10 | 4 | nt | 60* | i
CCN1CCN(c2ccc(Nc3ccnc4ccccc34)cc2)CC1 | 20 | -47 | 16 | 25 | 95* | i
O=C(O)Cc1cn(Cc2ccc(F)cc2)c2ccccc12 | -2 | 2 | nt | 3 | 0 | nt
CN1CCN(CCCNCc2cn(CCC#N)c3ccccc23)CC1 | 25* | -205 | -1 | 6 | 63* | i
Cc1cc(N2CCN(C)CC2)nc2ccc(NC(=S)N3CCC4(CC3)OCCO4)cc12 | 9 | -18 | nt | nt | 21 | nt
Cc1cc(C(=O)COC(=O)c2ccc(F)cc2)c(C)n1C | -12 | 1 | -13 | -2 | -1 | nt
CN1CCN(c2ccc(Nc3ccnc4cc(Cl)ccc34)cc2)CC1 | 15 | -10 | -3 | 10 | 88* | i
CCOC(=O)c1c(CSCc2ccccc2)oc2ccc(O)c(CN(C)C)c12 | 23 | 2 | -24 | nt | 61* | i
COc1ccccc1NC(=O)c1ccccc1S(=O)(=O)c1ccccc1[N+](=O)[O-] | 4 | 0 | nt | 3 | -8 | nt
COc1cc(CNCCSc2nnnn2C)cc(OC)c1OC | nt | nt | nt | -5 | nt | nt
CC(C)N1CCc2c(sc(NC(=O)c3cc4cc([N+](=O)[O-])ccc4s3)c2C(N)=O)C1 | 13 | -2 | nt | nt | 56* | i
SMILES | AF4-AF9 inh | Casp6 inh | miR122 inh | NSD2 inh | RAD52 anneal inh | DNA binder FP
CC(C)(c1ccccc1)c1ccc(OCCCN2CCNCC2)cc1 | 18 | 15 | nt | 9 | 57* | i
CCN(CC)CCN(C(=O)c1ccc2ccccc2c1)c1nc2cc3c(cc2s1)OCO3 | 5 | -3 | 1 | 3 | 61* | i
N#Cc1cc2cc3c(cc2nc1NCCNC(=S)NCCCN1CCOCC1)OCO3 | -3 | -5 | nt | 0 | 72* | i
CCC(C)Sc1ccc([C@H]2N[C@@](Cc3ccccc3)(C(=O)OC)[C@H]3C(=O)N(C)C(=O)[C@@H]23)cc1 (some centres not stated) | 4 | -34 | -2 | nt | 98* | i
CO[C@@H]1CN(C)C(=O)c2ccc(NC(=O)c3cnccn3)cc2OC[C@H](C)N(C(=O)C2CC2)C[C@H]1C | -1 | -1 | nt | nt | -12 | nt
NCCCC[C@H]1CN=C(N)N1CCC12CC3CC(CC(C3)C1)C2 | 5 | -33 | -5 | nt | 57* | i
CO[C@H]1CN(C)C(=O)c2cc(NS(=O)(=O)c3ccc(Cl)cc3)ccc2OC[C@@H](C)N(C)C[C@@H]1C | -1 | 1 | nt | nt | -3 | nt
NCCCC[C@H]1CNC(=S)N1CCc1cc(C(F)(F)F)cc(C(F)(F)F)c1 | 5 | -145 | 2 | nt | 67* | i
CO[C@@H]1CN(C)C(=O)c2cc(NC(=O)C3CCC3)ccc2OC[C@@H](C)N(Cc2nccs2)C[C@H]1C | 0 | 1 | 4[16.7 µM] | nt | 4 | nt
COc1cc2cc(CN(CCc3cccc(C)c3)C(=S)NCCCN(C)C)c(=O)[nH]c2cc1OC | -34 | 2 | nt | 8 | 51* | i
CCn1cc(C(=O)NN)c(=O)c2cc(F)c(N3CCN(C)CC3)cc21 | 3 | -51 | -5 | 4 | 97* | i
NC(=S)Nc1cccc2cnccc12 | nt | nt | 2 | -1 | nt | nt
O=C1NC(Cc2ccc(O)cc2)c2nc3ccc(Br)cc3c(=O)n2-c2cc3ccccc3cc21 (configuration not stated) | 1 | 3 | -1 | nt | -8 | nt
CCN1CCN(c2cc(C)c3cc(NC(=S)N4CCC5(CC4)OCCO5)ccc3n2)CC1 | -39 | -20 | -1 | 14 | 56* | i
CCN(CC)CCNC(=S)Nc1ccc2nc(N3CCN(C)CC3)cc(C)c2c1 | 7 | -52 | -24 | nt | 87* | i
Cc1cc(N2CCCC2)nc2ccc(NC(=S)NCCCOC(C)C)cc12 | 10 | nt | -4 | 2 | 58* | i
CCCCN(CC)CCCNC(=S)Nc1ccc2nc(N3CCN(C)CC3)cc(C)c2c1 | 26* | -90 | 2 | 21 | 92* | i
O=C(c1ccccn1)N1CC2(C1)[C@@H](c1ccccc1)[C@@H](CO)N2C(=O)CC1CC1 | 1 | -1 | nt | nt | -10 | nt
C#CCOCCOCCOCCNc1nc(N2CCN(C(=O)[C@H](CCC(=O)O)n3cc([C@@H](N)[C@H](C)CC)nn3)CC2)nc(N2CCN(C(=O)[C@H](CCCCN)n3cc([C@@H](N)CC(N)=O)nn3)CC2)n1 | 3 | -84 | -8 | nt | 7 | nt
O=C(CNCc1ccccc1Cl)Nc1cc(S(=O)(=O)N2CCOCC2)ccc1Cl | 2 | -1 | nt | -1 | -15 | nt
COc1ccc(C)c2sc(N(CCN(C)C)C(=O)c3ccc4ccccc4c3)nc12 | 29* | -23 | -5 | 2 | 73* | i
CCCCCCCCCCCCC/C=C/[C@@H](O)[C@@H](N)CO | -13 | 1 | 0 | nt | 55* | i
CCC(=O)Nc1ccc2c(c1)C(=O)N(C)C[C@@H](OC)[C@H](C)CN(Cc1ccccc1F)[C@H](C)CO2 | 7 | -3 | nt | nt | -10 | nt
C(#Cc1ccccc1)C[N+]1(CC#Cc2cccc3ccccc23)CCCC1 | 9 | -16 | nt | 8 | 66* | i
CC(C)NC(=O)N1CC2(C1)[C@@H](c1ccccc1)[C@H](CO)N2C(=O)C1CCCCC1 | -13 | -2 | nt | nt | 9 | nt
